Test results: the supplement of paper PMC6555819

Columns and labels:
Assay in all cases: PBM binding z-score (relative to random genomic background probes); higher = stronger binding; sequences stand for … in GC…GCGATTGACAGCGTAGAATGAAGG
[1] = test system: RARb homodimer (NR concentration 270 nM)
How it was run: (§1)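 Random background probes are the reference for binding z-scores. These scores derive from regression-normalized fluorescence on custom Agilent 4×180K protein-binding microarrays incubated 1 h with ligand-free nuclear receptor dimers. Binding was detected with antibodies against each partner (one per run).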

[2] = test system: RARg:RXRa (NR concentration 270 nM, RXRa partner concentration 90 nM)
How it was run: as §1

[3] = test system: RARg homodimer (NR concentration 270 nM)
How it was run: as §1

[4] = test system: RXRa DBDmut IVT, anti-RXR (DBD mutation: RXRa K156A/R161A, NR concentration 90 nM)
How it was run: as §1

[5] = test system: RXRa homodimer (NR concentration 180 nM)
How it was run: as §1

[6] = test system: THRa:RXRa (NR concentration 90 nM, RXRa partner concentration 90 nM)
How it was run: as §1

[7] = test system: THRa homodimer (NR concentration 90 nM)
How it was run: as §1

[8] = test system: VDR homodimer (NR concentration 270 nM)
How it was run: as §1

Sequence | PBM binding z-score [1] | PBM binding z-score [2] | PBM binding z-score [3] | PBM binding z-score [4] | PBM binding z-score [5] | PBM binding z-score [6] | PBM binding z-score [7] | PBM binding z-score [8]
TCTTGTAGATCAGCAGGTTACGAAAGCTGGCCAA | 0.128 | -0.124 | -0.187 | 0.505 | 0.318 | 0.29 | -0.291 | -0.293
ATCGAAAGGTTGAGGTGAGTATAGAGAAAGGGAA | 1.24 | 1.39 | 1.25 | -0.21 | 1.16 | 2.38 | 1.27 | 0.34
TCATATAGGTAAATGCTAGGAGAAAGTCCGATCT | -0.501 | 0.278 | 0.46 | 1.67 | 0.597 | -0.0458 | -0.197 | -0.0177
CTACCAAGTTGAACAAGGTCGTTGATTACTATTC | 1.75 | 0.927 | 0.929 | 2.12 | 1.15 | 2.77 | 1.57 | 3.58
TCTGCTAGGTCAACGATGGTCAGATAATCTGCTA | 3.47 | 3.89 | 5.5 | 0.978 | 3.11 | 3.17 | 0.478 | -0.329
ATCTCTAGGTAAAGTTTAGTGAAAGATCGATAGA | 0.401 | 0.251 | 0.558 | 0.303 | 0.0525 | 0.362 | 0.126 | 0.236
GCTATTAGTTGAAAAGGCAACCGAATGATTCTCG | -0.358 | 0.0252 | 0.283 | 0.693 | 0.0743 | -0.197 | -0.317 | 0.154
TCATATAGGTAAAGGTGAAATTCGAACGATATGA | 1.3 | 1.56 | 1.28 | 0.746 | 2.19 | 1.37 | -0.553 | -0.144
TCTATTAGTTGATTAGGGCAACCGTAACAGCGGA | 0.955 | 0.567 | 0.671 | 1.16 | 0.558 | 0.75 | 0.547 | 0.281
GCTGCTAGGTCAGGTTGGACAGCTAACGGGTACG | 2.35 | 2.56 | 3.42 | 0.208 | 1.06 | 1.69 | 0.46 | 0.386
TTTATTAGTTGAAGGGCAACCGACGAGTCCGTTT | 1.42 | 0.781 | 0.783 | 0.859 | 0.628 | 0.408 | 0.198 | 1.91
TCTCGGAGAACACGAAAGGTCAGAGCTCGACATC | 4.31 | 3.67 | 3.24 | 0.702 | 3.72 | 2.63 | 0.193 | 0.319
TCTCGGAGGCCACGAAGGTCAGAGCTTTCCAGAG | 3.74 | 3.08 | 3.36 | 0.442 | 1.88 | 2.12 | -0.105 | 0.706
CCGAGTAGGTTATGGGACATTCAGGCAACGGTGA | 0.969 | 0.533 | 0.86 | 0.181 | 0.607 | 0.565 | 0.413 | 0.326
CCTATTAGTTGACCATAAGGCCAACCGAAGCTCG | 1.68 | 0.941 | 0.942 | 0.893 | 0.779 | 2 | 1.89 | 1.06
ACCTACGGGTCAACGAGGTTATAGCACGCGTATA | 3.18 | 5.47 | 4.95 | 2.06 | 5.89 | 3.88 | 0.718 | 3.51
TCTGCTAGGTCAACGATGGTGAGCTAATCTGCTA | 2.8 | 3.82 | 4.93 | 0.81 | 1.99 | 2.68 | 0.17 | -0.792
GTACCAACGTGAATAGGTCGTTGATGAGTAGGCG | 0.16 | 0.141 | 0.237 | -0.361 | 0.489 | -0.22 | -1.03 | -0.24
GCAGACAGGTGAAACGCTGGTAACTCAGGGTGGC | -0.219 | 0.167 | -0.138 | -0.318 | 0.612 | 0.209 | -0.645 | -0.838

Sequence | PBM binding z-score [1] | PBM binding z-score [2] | PBM binding z-score [3] | PBM binding z-score [4] | PBM binding z-score [5] | PBM binding z-score [6] | PBM binding z-score [7] | PBM binding z-score [8]
GGAACGAGGGCAAAGTTGATGGCATCTGTCGACG | 1.32 | 2.05 | 1.74 | 2.62 | 1.97 | 1.55 | -0.087 | 1.7
CGGCAAAGTTCAAGGTAACGTAACAGAAAGCAGC | 3.52 | 5.32 | 6.01 | 4.49 | 4.62 | 2.79 | 0.581 | 2.71
AGAACGAGGGCAATGAGTTGGTAGCACGGGTGGC | 0.799 | 0.857 | 1.09 | 1.47 | 0.619 | 0.555 | -0.125 | 1.98
ATCTCTAGGTAAAGATAGTTCAGTGACTGCAAAT | 1.33 | 0.534 | 0.542 | 0.648 | -0.00287 | 0.905 | 0.426 | 0.571
GCTTACGGGTCAATGGTTATAGCATGAATAGAAT | 2.28 | 4.02 | 3.9 | 1.65 | 4.17 | 1.87 | -0.17 | 0.787
ACTAGATGGTCAGCTGAGGTCACACACAATTCGG | 4.52 | 4.38 | 4.75 | 1.45 | 4.78 | 5.09 | 5.1 | 3.61
AGAACGAGGGCAATGGGTTGATAGCACGGGTGGC | 1.6 | 1.47 | 1.68 | 1.84 | 1.09 | 1.12 | 0.645 | 4.19
CCAGCTAGGTCAATGGTCAGCTAAAGCAGCTCGC | 2.83 | 3.55 | 4.15 | 1.51 | 2.04 | 2.1 | 0.209 | 0.021
CCGACTGGGGCAGAAAGGTTATCATACCATCCGG | 1.91 | 1.48 | 1 | -0.376 | 1.67 | 0.759 | -0.293 | -0.196
ATCTATAGGTAACAAGTTCAGTGAAAGAGAGGAC | 2.01 | 1.61 | 1.59 | 1.56 | 1.19 | 1.33 | 0.91 | 2.47
CGAACTTGGTCATTGACAGGACAGTGAATAGTAA | 0.601 | 1.04 | 0.884 | 0.43 | 0.621 | 0.513 | -0.107 | 0.11
ACGATTAGTTGAGACGAGGGCAACCGATAGGTTG | 0.939 | 0.385 | 0.643 | -0.112 | 0.354 | 2.41 | -0.196 | 0.605
ACTATCAGGCCAAGTTTGGGTCACTCAAACAAAG | 2.56 | 2.71 | 2.11 | 0.348 | 0.935 | 2.93 | 1.81 | 0.829
CCTACTGGGACATTCAGAGGTCATTGATCATATG | 4.09 | 3.72 | 3.06 | 1.77 | 4.05 | 3.38 | 1.9 | 4.08
ACTTACGGGTCAGCGAGGTTATAGCACGCGTATA | 3.53 | 4.79 | 4.61 | 1.45 | 4.69 | 3.83 | 1.06 | 2.44
GCTGCTAGGTCAGGCTGGTCAGCTAACGGGTACG | 2.55 | 2.75 | 4.34 | 0.391 | 1.07 | 1.63 | 0.201 | -0.177
GGAACGAGGGCATTCGAGCTGATAGCATGGCGAT | 0.164 | 0.737 | 1.2 | 2.72 | 0.444 | 0.7 | -0.936 | 1.53
TGATTGAGGTTAAAGATCAGGGAACGTGGCGTCG | 1.01 | 2.5 | 1.35 | 0.759 | 3.67 | 2.57 | 0.317 | 0.679
CAAACTAGGTCACGAAAGGTCAGAGTCGAATGAC | 5.65 | 7.33 | 7.81 | 2.37 | 7.38 | 4.84 | 2.26 | 2.55

Sequence | PBM binding z-score [1] | PBM binding z-score [2] | PBM binding z-score [3] | PBM binding z-score [4] | PBM binding z-score [5] | PBM binding z-score [6] | PBM binding z-score [7] | PBM binding z-score [8]
CAAACTAGGACACAGAGGTCAAAGTCCGTGCGTA | 4.68 | 5.54 | 5.17 | 2.31 | 6.42 | 4.36 | 2.5 | 5.25
TCGAGTAGGTTAGGGGCATCCAGAATGGCGTCGA | 1.01 | 0.269 | 0.268 | 0.271 | 0.71 | 1.05 | 0.256 | 0.462
TCGAGTAGGTGAGGGGCATTCAGAATGGCGTCGA | 0.716 | -0.0952 | -0.106 | 0.0823 | 0.442 | 0.268 | -0.559 | -0.687
TGTCAAAGTTCAAAGGTAACTTAAGTATCCACAC | 3.71 | 6.26 | 6.11 | 4.5 | 7.54 | 3.6 | -0.309 | 4.03
CCTATTAGTTGACCATAAGCGCAACCGAAGCTCG | 0.669 | 0.621 | 0.455 | 0.856 | 0.371 | 0.364 | 0.809 | 0.721
ACAGACAGGTGAGTGATGGTAACTCAGCTGGACG | -0.167 | 0.351 | 0.407 | -0.204 | 0.27 | -0.225 | -0.414 | -0.122
TCTTGTAGATCAACAGGAGGGTAAGAAAGATCGA | -0.229 | 0.172 | 0.108 | 0.172 | 0.0944 | -0.144 | -1.1 | -0.319
ATCTCTAGGTAAAGTTCAGTGCAAGATCGATAGA | 2.68 | 2.49 | 2.87 | 1.39 | 1.4 | 1.5 | 0.256 | 2.47
TGTCAAAGTTCACAGGTAACGTAAGTATCCACAC | 4.22 | 5.7 | 5.98 | 3.69 | 5.48 | 2.53 | -0.165 | 3.53
CGTCACAGTTCAAGGTAACGTAACAGAAAGCAGC | 1.63 | 2.45 | 2.53 | 2.69 | 2.14 | 2.24 | 1.24 | 1.53
CGTCCAAGGTCAGAAGGTCAGTGAAAGCGACGTG | 5.32 | 7.13 | 6.77 | 2.87 | 5.71 | 4.12 | 1.8 | 2.18
CCAGACAGGTGAAAGGTAACTTAGTCTGGTACGC | 0.975 | 1.23 | 0.78 | 0.208 | 2.05 | 0.818 | -0.205 | -0.23
GTACCAAGGTGAATAGTTCGTTGATGAGTAGGCG | 1.71 | 1.94 | 1.34 | -0.0101 | 0.854 | 1.39 | 0.601 | 0.698
GGAACGAGGGCATTCGGGTTGATAGCATGGCGAT | 0.654 | 1.05 | 1.55 | 3.18 | 0.826 | 2.68 | 0.0871 | 4.11
CGAGACAGGTGAAAGGTAACTCAGTCTGGTACGC | 0.817 | 1.2 | 0.702 | -0.262 | 2.11 | 0.861 | -0.303 | -0.342
ATATGTAGGTTATATCCGGGTCATTCAGGCTATG | 2.73 | 3.85 | 1.81 | 1.22 | 2.84 | 3.82 | 2.73 | 3.33
AGTCAAAGTTCACTAGGTATCGTAAGATTCAGCT | 3.71 | 4.66 | 5.74 | 4.28 | 3.72 | 1.51 | -0.258 | 4.12
CAAACTAGGTCACAGAGCTCAAAGTCCGTGCGTA | 3.35 | 4.37 | 4.81 | 1.38 | 3.73 | 3.25 | 1.11 | 0.62
ATATGTAGGTTATCGGGGCATTCAGTTTGCGCAT | 1.53 | 1.3 | 1.24 | 1.35 | 1.25 | 1.49 | 1.4 | 2.14
